Experimental findings from PubChem BioAssay (Tox21) are described below.

Unmarked numbers belong to inactive results. Records with an inconclusive call do not appear. Activity calls are given as the source filed them. Unless noted, the call rests on the fitted dose curve; in most records, active means well fitted curve in the direction sought with a large enough effect in the repeat runs; inconclusive means weak or mixed curves; inactive means no such curve, though single readings can be large; an effect the other way counts as inactive or inconclusive.

Experiment [1] is described as follows: qHTS assay for small molecule agonists of the p53 signaling pathway (AID 651631; calls by dose curve; further: nearly all actives have a fitted effect of over 15% in size). A digest of the protocol:
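HCT-116 p53RE-bla reporter line, 16 h compound treatment at 37 °C, then fluorescence after 2 h with B/G FRET substrate.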
For orientation: qHTS replaces the single test concentration by a dilution series.

Experiment [2] in a line: qHTS assay for small molecules that induce genotoxicity in human embryonic kidney cells expressing luciferase-tagged ATAD5 (AID 651632). Further: nearly all actives have a fitted effect of over 15% in size. Further: potency means the concentration at half of the fitted maximal effect. A digest of the protocol:
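Luminescent reporter readout, HEK293T ATAD5-luc line: 16 hr drug exposure (37C, 5% CO2) followed by Amplite, 30 min RT.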

Experiment [3] in a line: qHTS assay for small molecule agonists of the p53 signaling pathway - cell viability (AID 651633; calls by dose curve;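 further: p53RE-bla HCT reporter cells with a stable beta-lactamase p53 reporter; series mostly up to about 83 µM; nearly all actives have a fitted effect of over 30% in size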). A digest of the protocol:
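p53RE-bla cells were treated with compound for 16 hours at 37 C. Cytotoxicity was then measured as CellTiter-Glo luminescence after 30 min at room temperature.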

Experiment [4] can be described thus: qHTS assay for small molecules that induce genotoxicity in human embryonic kidney cells expressing luciferase-tagged ATAD5 - cell viability (AID 651634; calls by dose curve; further: nearly all actives have a fitted effect of over 25% in size). A digest of the protocol: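 Viability read: CellTiter-Fluor fluorescence, 30 min at 37C. Cells: HEK293T, luciferase-tagged ATAD5. Exposure: 15.5 hr, 37C, 5% CO2, compound or DMSO vehicle.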
The nature of experiment [5]: qHTS assay for small molecule disruptors of the mitochondrial membrane potential - cell viability (AID 720634; calls by dose curve; further: nearly all actives have a fitted effect of over 20% in size; further: potency means the concentration at half of the fitted maximal effect). In a few lines:
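HepG2, 1 hr compound, 37 C. ATP luminescence via CellTiter-Glo, 30 min RT, same well as m-MPI.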

A short description of experiment [6]: qHTS assay for small molecule disruptors of the mitochondrial membrane potential (AID 720635). Further: potency means the concentration at half of the fitted maximal effect. In a few lines:
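HepG2 cells exposed to compound 1 hr at 37C, then Mito-MPS dye 30 min. Ratio read of aggregate (540/590 nm) versus monomer (490/535 nm) fluorescence.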

A short description of experiment [7]: qHTS assay to test for compound auto fluorescence at 590 nm (red) in HepG2 cells (AID 720674). In a few lines:
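Fluorescence at 590 nm emission following 540 nm excitation was recorded from HepG2 wells one hour after compound transfer, with DMSO-only wells as vehicle and Rose Bengal sodium equivalency as the scale.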

Experiment [8] can be described thus: qHTS assay to test for compound auto fluorescence at 535 nm (green) in HepG2 cells (AID 720675).
Experiment [9] is described as follows: qHTS assay to test for compound auto fluorescence at 460 nm (blue) in HEK293 cells (AID 720678). A digest of the protocol: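 HEK293, 2,000 cells/well, 10% dialyzed FBS; attach 4-5 hr 37C; pin compound or DMSO; o/n 37C/5% CO2; fluorescence 405/460 nm; triamterene-equivalent units.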
A short description of experiment [10]: qHTS assay to test for compound auto fluorescence at 590 nm (red) in HEK293 cells (AID 720679). In a few lines: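 Intensity at 540nm excitation and 590nm emission is reported as Rose Bengal sodium-equivalent autofluorescence. Measurements followed overnight exposure (37C, 5% CO2) of HEK293 cells, 2,000 per well, to 23 nL compound.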
Experiment [11] can be described thus: qHTS assay to test for compound auto fluorescence at 535 nm (green) in HEK293 cells (AID 720680).
A short description of experiment [12]: qHTS assay to test for compound auto fluorescence at 460 nm (blue) in HEK293 cell free culture (AID 720681). In a few lines: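 Compounds were added to cell-free DMEM with 10% FBS and fluorescence read directly. The blue channel used 405 nm excitation and 460 nm emission, with triamterene as the reference fluorophore.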
A short description of experiment [13]: qHTS assay to test for compound auto fluorescence at 590 nm (red) in HEK293 cell free culture (AID 720683). In a few lines:
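Cell-free wells of DMEM with 10% FBS received compound, and intrinsic fluorescence was read at excitation/emission 540/590 nm. Values expressed as equivalence to Rose Bengal sodium.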

The nature of experiment [14]: qHTS assay to test for compound auto fluorescence at 460 nm (blue) in HepG2 cell free culture (AID 720685). In a few lines: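 Compound (23 nL) or DMSO pinned into cell-free MEM with 10% FBS; blue fluorescence read at 405/460 nm excitation/emission, expressed as auto-fluorescence equivalency to triamterene.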
The nature of experiment [15]: qHTS assay to test for compound auto fluorescence at 535 nm (green) in HepG2 cell free culture (AID 720686).
Experiment [16] concerns the target Glucocorticoid receptor (Homo sapiens) (UniProt P04150). The experiment in a line: qHTS assay to identify small molecule agonists of the glucocorticoid receptor (GR) signaling pathway (AID 720691; active means well fitted activation curve with a large enough effect in the signal ratio in the repeat runs, not every such curve was filed as active; the % refers to the signal ratio). A digest of the protocol: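 qHTS in GR-bla HeLa cells: 4 h settling at 37 C/5% CO2, 18 h compound incubation at 37 C, 2 h LiveBLAzer B/G FRET substrate at room temperature, fluorescence intensity measured.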

Experiment [17] has the same target. The experiment in a line: qHTS assay to identify small molecule antagonists of the glucocorticoid receptor (GR) signaling pathway (AID 720692; active means well fitted inhibition curve with a large enough effect in the signal ratio in the repeat runs, not every such curve was filed as active; the % refers to the signal ratio). In a few lines:
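Inhibition of glucocorticoid signalling is measured in HeLa cells with a GRE-controlled beta-lactamase reporter; cells are co-treated with compound and 5 nM dexamethasone (final) for 18 h before FRET substrate readout.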

A short description of experiment [18]: qHTS assay to test for compound auto fluorescence at 535 nm (green) in HEK293 cell free culture (AID 720682). In a few lines:
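Steps: dispense DMEM/10% FBS into empty wells; pin in compound or DMSO; measure fluorescence at 485/535 nm. Values are fluorescein equivalents.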

The nature of experiment [19]: qHTS assay to test for compound auto fluorescence at 590 nm (red) in HepG2 cell free culture (AID 720684). A digest of the protocol:
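Compound was pinned into wells holding MEM with 10% FBS and no cells, and red fluorescence was read at Ex/Em 540/590 nm. Signal is expressed as auto fluorescence equivalency relative to Rose Bengal sodium.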

Experiment [20] in a line: qHTS assay to test for compound auto fluorescence at 460 nm (blue) in HepG2 cells (AID 720687). A digest of the protocol: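 HepG2 cells in MEM with 10% FBS, attached overnight at 37 C, were exposed to compound or DMSO for 1 hr at 37 C, 5% CO2. Blue fluorescence was read at 405/460 nm, with triamterene as reference fluorophore.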
On the % scale 0 is the no-effect control and ±100 the full control effect.

Glucocorticoid receptor (Homo sapiens), sequence (P04150 whole entry, looked up): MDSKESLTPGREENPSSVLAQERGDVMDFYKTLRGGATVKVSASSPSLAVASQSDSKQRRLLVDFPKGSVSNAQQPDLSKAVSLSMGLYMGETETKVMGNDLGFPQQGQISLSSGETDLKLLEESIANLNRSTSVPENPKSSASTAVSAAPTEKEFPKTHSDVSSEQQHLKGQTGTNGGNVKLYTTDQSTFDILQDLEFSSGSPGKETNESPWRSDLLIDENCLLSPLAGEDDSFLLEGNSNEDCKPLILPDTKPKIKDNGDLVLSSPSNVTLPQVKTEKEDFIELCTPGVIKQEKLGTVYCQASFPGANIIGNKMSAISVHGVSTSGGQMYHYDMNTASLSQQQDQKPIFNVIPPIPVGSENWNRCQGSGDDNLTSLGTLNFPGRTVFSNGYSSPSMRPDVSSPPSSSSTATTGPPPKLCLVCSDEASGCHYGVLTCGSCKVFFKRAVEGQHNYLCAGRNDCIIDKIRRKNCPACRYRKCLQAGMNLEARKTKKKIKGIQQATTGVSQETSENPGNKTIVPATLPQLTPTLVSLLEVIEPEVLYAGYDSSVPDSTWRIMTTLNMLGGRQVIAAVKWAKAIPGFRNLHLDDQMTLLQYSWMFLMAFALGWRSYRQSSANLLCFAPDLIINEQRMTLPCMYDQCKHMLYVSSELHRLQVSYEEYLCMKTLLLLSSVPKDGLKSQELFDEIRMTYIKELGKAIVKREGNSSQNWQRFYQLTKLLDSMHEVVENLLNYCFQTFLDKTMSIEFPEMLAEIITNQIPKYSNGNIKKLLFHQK

On to `CC(=O)CC(=O)c1ccccc1`, for which the Potency entry in [1], in experiment [2], in [3], in experiment [4], in experiment [5] and in [6] was “inactive” throughout. Also, the Potency entry in experiment [9], in [12], in [14], in [16] and in experiment [17] was “inactive” throughout. Further, the compound was called inactive in [7], in experiment [8], in experiment [10], in experiment [11], in [13] and in experiment [15].
As for `OCC1CC2CC1C1CCC(CO)C21` (stereo not drawn), the Potency result in experiment [1], in experiment [2], in experiment [3], in experiment [4], in experiment [5] and in experiment [6] was “inactive” in each case. Also, the Potency result in [9], in experiment [12], in experiment [14] and in [20] was “inactive” throughout. Further, the result in experiment [7], in [8], in experiment [11], in experiment [18], in experiment [13] and in experiment [19] was inactive. Moreover, in [15], the compound was called inactive.
For the compound `Cc1cccc(C(C)(C)C)c1O`, the Potency result in experiment [1], in experiment [2], in experiment [3], in [4], in experiment [5] and in experiment [6] was “inactive” throughout. Moreover, the Potency entry in experiment [9], in [12], in [14], in experiment [16] and in [17] was “inactive” each time. Moreover, the compound was called inactive in experiment [7], in [8], in experiment [10], in experiment [11], in [18] and in experiment [13]. Also, the result in experiment [19] and in experiment [15] was inactive.
Turning to `Cc1ccc(C(=O)C(C)CN2CCCCC2)cc1` (stereo not drawn), the Potency result in experiment [1], in experiment [2], in experiment [3], in experiment [4], in [5] and in experiment [6] was “inactive” throughout. In addition, the Potency result in experiment [9], in experiment [12], in experiment [14] and in experiment [20] was “inactive” in each case. Further, the result in experiment [7], in experiment [8], in [10], in experiment [11], in experiment [13] and in [19] was inactive. The result in [15] was inactive.
Regarding `CC1(C)[C@H]2CC[C@]1(C)[C@H](O)C2`, the Potency entry in experiment [1], in experiment [2], in experiment [3], in experiment [4], in experiment [5] and in experiment [6] was “inactive” in each case. The Potency entry in experiment [9], in [12], in experiment [14] and in experiment [16] was “inactive” throughout. Moreover, the compound was called inactive in [7], in experiment [8], in experiment [11], in experiment [18], in experiment [13] and in [19]. Besides, in experiment [15], the call was inactive.
For `N=C(N=C(N)N)N1CCOCC1`, the Potency entry in [1], in [2], in experiment [3], in experiment [4], in experiment [5] and in experiment [6] was “inactive” each time. Moreover, in [16], the Potency entry is “inactive”. Also, the fluorescence, relative to Rose Bengal in experiment [7] was 0.372% [at 18.6 µM]. Moreover, the fluorescence, % of fluorescein control in experiment [8] was -0.084% [at 18.6 µM]; in [15], -0.0914% [at 18.6 µM]. Further, in experiment [9], the fluorescence, % of triamterene was -0.223% [at 18.6 µM]. In addition, the fluorescence, % of fluorescent control was 0.0856% [at 18.6 µM] in [10]; 0.0143% [at 18.6 µM] in [12]; 0.292% [at 18.6 µM] in experiment [13]; 0.021% [at 18.6 µM] in experiment [14]; 0.133% [at 18.6 µM] in experiment [20]. Further, in [11], the fluorescence, % of fluorescein is -0.0392% [at 18.6 µM].
On to `O=C(CC(=O)c1ccccc1)c1ccccc1`, for which the Potency entry in [1], in experiment [3], in experiment [4], in [9], in experiment [14] and in experiment [20] was “inactive” each time. The Potency entry in experiment [16] and in experiment [17] was “inactive” throughout. Also, the Potency in experiment [2] was 11.7 µM (active); in [5], 36.9 µM (active); in experiment [6] it was 11.7 µM (active). For the same compound, the outcome in experiment [7], in experiment [8], in experiment [10], in [11], in experiment [18] and in [13] was inactive. The compound was classed as inactive in [19] and in experiment [15].
